Data on 15 molecules can be found in PubChem BioAssay.

Assay [1] has as its target Cell division control protein 42 homolog (Homo sapiens) (UniProt P60953). Briefly: activated mutant Cdc42 GTP-binding inhibitors, dose response, biochemical, multiplex bead flow cytometry, Bodipy-FL-GTP (AID 1333;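 active means fitted half-maximal concentration within the tested dose range, moderate curve steepness, a statistically real signal drop, and little compound fluorescence or tag-binding interference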). A general note: A flow cytometer gives signals particle by particle.
The target is the same in assay [2]. The assay is described as follows: wildtype Cdc42 GTP-binding inhibitors, dose response, biochemical, multiplex bead flow cytometry, Bodipy-FL-GTP (AID 1334;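 active means fitted half-maximal concentration within the tested range, moderate curve steepness, significant signal drop, and little compound fluorescence or bead-linkage interference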). The following applies: bead-based flow cytometry, Bodipy-FL-GTP binding to GST-Cdc42; at 100 µM (top of the series) unless noted.
The target of assay [3] is GTPase HRas (Homo sapiens) (UniProt P01112). The assay is described as follows: inhibitors of GTP binding to wildtype Ras, dose response, biochemical, multiplex bead flow cytometry (AID 1335). The conditions noted are these: bead-based flow cytometry, Bodipy-GTP binding to GST-Ras; at 100 µM (top of the series) unless noted.
The test system of assay [4] is Ras-related protein Rab-7a (dog), GTP binding. Briefly: Rab7 GTP binding inhibitors, potency, dose response, biochemical, wildtype, multiplex bead flow cytometry (AID 1336; call rule not given here).
In assay [5] the target is Ras-related C3 botulinum toxin substrate 1 (Homo sapiens) (UniProt P63000). Briefly: wildtype Rac1 GTP binding inhibitors, dose response, biochemical, multiplex bead flow cytometry (AID 1340;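 active means dose curve with midpoint inside tested range, moderate steepness, plateau gap beyond fit error, low compound glow and bead-link interference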). The conditions noted are these: GST-Rac1 beads, Bodipy-FL-GTP binding; at 100 µM (top of the series) unless noted.
The target in assay [6] is GTPase HRas (Homo sapiens) (UniProt P01112). The assay is described as follows: activated Ras mutant GTP binding inhibitors, dose response, biochemical, multiplex bead flow cytometry (AID 1341;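 active means dose-response curve with midpoint inside the tested range, moderate steepness, significant amplitude and little compound fluorescence or bead-attachment interference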;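 further: GST-tagged constitutively activated Ras mutant immobilized on beads and multiplexed with other GTPases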).

For part of these data: Measured potencies and affinities stand elsewhere. The source made the active and inactive calls.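 How the source made its calls, unless noted: active means fitted half-maximal concentration within 10 nM to 100 µM, steepness 0.5 to 2, significant signal drop, low assay interference; inactive means the rest.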

Sequence of GTPase HRas (Homo sapiens) (P01112 whole entry, looked up): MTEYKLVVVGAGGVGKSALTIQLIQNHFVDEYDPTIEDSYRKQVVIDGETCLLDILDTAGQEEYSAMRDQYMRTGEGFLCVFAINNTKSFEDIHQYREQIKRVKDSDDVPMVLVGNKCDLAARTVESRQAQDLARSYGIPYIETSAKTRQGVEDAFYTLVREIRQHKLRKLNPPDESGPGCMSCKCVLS
Sequence of Cell division control protein 42 homolog (Homo sapiens) (P60953 whole entry, looked up): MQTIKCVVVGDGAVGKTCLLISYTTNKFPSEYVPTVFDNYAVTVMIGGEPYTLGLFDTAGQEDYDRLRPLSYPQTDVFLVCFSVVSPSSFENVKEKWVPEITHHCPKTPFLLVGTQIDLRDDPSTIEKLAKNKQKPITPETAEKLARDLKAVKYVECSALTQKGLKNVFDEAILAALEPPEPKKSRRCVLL

In the case of `COc1cccc(C2CC(c3ccccc3)=NN2S(=O)(=O)c2ccc(C)cc2)c1OC` (stereo not given), the molecule was classed as inactive in assay [1], in assay [4] and in assay [6]. In addition, the fluorescence, percent of control (lower = inhibition) in assay [2] stood at 93.3%. The molecule also had a GTP binding, percent of control in assay [3] of 141%. Also, in assay [5], the GTP binding signal, raw median fluorescence (lower = inhibition) (MCF (arbitrary fluorescence units)) turned out to be 311.
As to `Cc1nc2cccc(C)n2c(=O)c1Cl`, the call in assay [1], in assay [4] and in assay [6] was inactive. In addition, the fluorescence, percent of control (lower = inhibition) in assay [2] stood at 38.6%. Moreover, the GTP binding, percent of control in assay [3] turned out to be 83.8%. This molecule returned a GTP binding signal, raw median fluorescence (lower = inhibition) (MCF (arbitrary fluorescence units)) in assay [5] of 255.
For `Nc1nonc1C(=O)NCCN=Cc1cc(Cc2ccccc2)cc(Br)c1O`, the result in assay [1], in assay [4] and in assay [6] was inactive. The fluorescence, percent of control (lower = inhibition) in assay [2] is 55.5%. Besides, the GTP binding, percent of control in assay [3] is 59%. This molecule had a GTP binding signal, raw median fluorescence (lower = inhibition) (MCF (arbitrary fluorescence units)) in assay [5] of 192.
As for `CC(=O)OC(C(=O)NC1CCCCC1)c1ccc(Cl)c(Cl)c1` (stereo not given), the molecule was called inactive in assay [1], in assay [4] and in assay [6]. In assay [2], the fluorescence, percent of control (lower = inhibition) stood at 39.6%. Also, in assay [3], the GTP binding, percent of control turned out to be 88.7%. This molecule also had a GTP binding signal, raw median fluorescence (lower = inhibition) (MCF (arbitrary fluorescence units)) in assay [5] of 310.
For the molecule `Cc1nc2ncccn2c1-c1csc(Nc2ccccc2)n1`, the molecule was called inactive in assay [1], in assay [4] and in assay [6]. In addition, the fluorescence, percent of control (lower = inhibition) in assay [2] is 26.5%. The GTP binding, percent of control in assay [3] came out at 40.8%. In assay [5], this molecule registered a GTP binding signal, raw median fluorescence (lower = inhibition) (MCF (arbitrary fluorescence units)) of 105.
`C=CCN1C(=O)/C(=C/C=C2/N(CC)c3ccc(S(=O)(=O)N(C)C)cc3N2CC)SC1=S`: the molecule was classed as inactive in assay [1], in assay [4] and in assay [6]. For the same molecule, the fluorescence, percent of control (lower = inhibition) in assay [2] is 56.2%. This molecule gave a GTP binding, percent of control in assay [3] of 88.4%. Also, the GTP binding signal, raw median fluorescence (lower = inhibition) (MCF (arbitrary fluorescence units)) in assay [5] came to 215.
Turning to `COc1ccc(/C=C2\SC(=S)NC2=O)cc1OS(=O)(=O)c1ccc(NC(C)=O)cc1`, the molecule was classed as inactive in assay [1], in assay [4] and in assay [6]. Besides, the fluorescence, percent of control (lower = inhibition) in assay [2] amounted to 30.9%. This molecule showed a GTP binding, percent of control in assay [3] of 80.1%. This molecule returned a GTP binding signal, raw median fluorescence (lower = inhibition) (MCF (arbitrary fluorescence units)) in assay [5] of 261.
Turning to `O=C(COc1ncnc2cc([N+](=O)[O-])ccc12)NCc1ccc2c(c1)OCO2`, the result in assay [1], in assay [4] and in assay [6] was inactive. For the same molecule, the fluorescence, percent of control (lower = inhibition) in assay [2] came to 42.7%. The molecule also displayed a GTP binding, percent of control in assay [3] of 56.9%. In addition, the GTP binding signal, raw median fluorescence (lower = inhibition) (MCF (arbitrary fluorescence units)) in assay [5] was 118.
Consider `N#Cc1c2c(c(-c3ccccc3Cl)[nH]c1=S)CCCC2`, for which the call in assay [1], in assay [4] and in assay [6] was inactive. Besides, the fluorescence, percent of control (lower = inhibition) in assay [2] worked out at 28.8%. The molecule further had a GTP binding, percent of control in assay [3] of 78.4%. The GTP binding signal, raw median fluorescence (lower = inhibition) (MCF (arbitrary fluorescence units)) in assay [5] is 248.
For `C/C(=N\NC(=O)CC1N=C(Cc2ccccc2)NNC1=O)c1ccc(Cl)cc1Cl` (stereo not given), the outcome in assay [1], in assay [4] and in assay [6] was inactive. In addition, in assay [2], the fluorescence, percent of control (lower = inhibition) came to 90.1%. This molecule registered a GTP binding, percent of control in assay [3] of 160%. The same molecule came in with a GTP binding signal, raw median fluorescence (lower = inhibition) (MCF (arbitrary fluorescence units)) in assay [5] of 175.
For `Cc1cc(C)n(Cc2n[nH]c(=S)n2Cc2ccccc2)n1`, the molecule was called inactive in assay [1], in assay [4] and in assay [6]. In assay [2], the fluorescence, percent of control (lower = inhibition) was 106%. In assay [3], this molecule displayed a GTP binding, percent of control of 189%. Moreover, in assay [5], the GTP binding signal, raw median fluorescence (lower = inhibition) (MCF (arbitrary fluorescence units)) worked out at 198.
For the molecule `O=C(COc1ccccc1C(=O)N/N=C\c1ccc(O)c(O)c1)N/N=C/c1ccc(O)c(O)c1`, the molecule was called inactive in assay [1], in assay [4] and in assay [6]. Moreover, the fluorescence, percent of control (lower = inhibition) in assay [2] was 38%. The molecule further came in with a GTP binding, percent of control in assay [3] of 157%. In assay [5], this molecule returned a GTP binding signal, raw median fluorescence (lower = inhibition) (MCF (arbitrary fluorescence units)) of 193.
Take `COCCNc1nnnc2c1sc1nc(N3CCOCC3)c3c(c12)CCCC3`: the molecule was called inactive in assay [1], in assay [4] and in assay [6]. Besides, in assay [2], the fluorescence, percent of control (lower = inhibition) turned out to be 29.6%. In assay [3], this molecule displayed a GTP binding, percent of control of 64.1%. The GTP binding signal, raw median fluorescence (lower = inhibition) (MCF (arbitrary fluorescence units)) in assay [5] is 137.
Turning to `CCOc1ccc(-n2nc3c(SCCN4CCCC4)nnc(C)c3c2C)cc1`, the call in assay [1], in assay [4] and in assay [6] was inactive. Besides, the fluorescence, percent of control (lower = inhibition) in assay [2] turned out to be 57.3%. The GTP binding, percent of control in assay [3] is 71.4%. In addition, the GTP binding signal, raw median fluorescence (lower = inhibition) (MCF (arbitrary fluorescence units)) in assay [5] amounted to 230.
Turning to `O=C(COc1cc(Cl)ccc1Cl)Nc1nnc(CC(=O)N2CCOCC2)s1`, the outcome in assay [1], in assay [4] and in assay [6] was inactive. Further, the fluorescence, percent of control (lower = inhibition) in assay [2] was found to be 90.6%. In assay [3], this molecule showed a GTP binding, percent of control of 152%. The GTP binding signal, raw median fluorescence (lower = inhibition) (MCF (arbitrary fluorescence units)) in assay [5] turned out to be 178.
